For 94 compounds, inhibition results are on record in PubChem BioAssay AID485346 (Sanford-Burnham Center for Chemical Genomics, 2010).

In all, about 330,000 compounds went through this assay and about 10,000 (3%) were called active. Only a selection was taken, and actives are over-represented in it overall. Unmarked numbers belong to inactive results.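 How the source made its calls: active means inhibition of at least 50% at 8 µM in the primary screen; inactive means the rest.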

Sequence of Protein Mdm4 (Homo sapiens) + E3 ubiquitin-protein ligase Mdm2 (Homo sapiens) (O15151 whole entry, looked up): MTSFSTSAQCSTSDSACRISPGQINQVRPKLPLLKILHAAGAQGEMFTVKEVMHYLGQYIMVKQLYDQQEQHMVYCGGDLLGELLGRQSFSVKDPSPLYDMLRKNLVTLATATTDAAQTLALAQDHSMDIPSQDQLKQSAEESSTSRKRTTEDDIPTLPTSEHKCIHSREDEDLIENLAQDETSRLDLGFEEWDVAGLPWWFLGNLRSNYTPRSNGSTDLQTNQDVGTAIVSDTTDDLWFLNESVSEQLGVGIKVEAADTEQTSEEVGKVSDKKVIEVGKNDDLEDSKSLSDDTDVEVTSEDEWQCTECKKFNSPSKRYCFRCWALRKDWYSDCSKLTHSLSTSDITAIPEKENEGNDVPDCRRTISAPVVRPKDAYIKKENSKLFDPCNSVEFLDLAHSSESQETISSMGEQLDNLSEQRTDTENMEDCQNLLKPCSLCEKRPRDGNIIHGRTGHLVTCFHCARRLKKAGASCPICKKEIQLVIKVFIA
Sequence of Protein Mdm4 (Homo sapiens) + E3 ubiquitin-protein ligase Mdm2 (Homo sapiens) (Q00987 whole entry, looked up): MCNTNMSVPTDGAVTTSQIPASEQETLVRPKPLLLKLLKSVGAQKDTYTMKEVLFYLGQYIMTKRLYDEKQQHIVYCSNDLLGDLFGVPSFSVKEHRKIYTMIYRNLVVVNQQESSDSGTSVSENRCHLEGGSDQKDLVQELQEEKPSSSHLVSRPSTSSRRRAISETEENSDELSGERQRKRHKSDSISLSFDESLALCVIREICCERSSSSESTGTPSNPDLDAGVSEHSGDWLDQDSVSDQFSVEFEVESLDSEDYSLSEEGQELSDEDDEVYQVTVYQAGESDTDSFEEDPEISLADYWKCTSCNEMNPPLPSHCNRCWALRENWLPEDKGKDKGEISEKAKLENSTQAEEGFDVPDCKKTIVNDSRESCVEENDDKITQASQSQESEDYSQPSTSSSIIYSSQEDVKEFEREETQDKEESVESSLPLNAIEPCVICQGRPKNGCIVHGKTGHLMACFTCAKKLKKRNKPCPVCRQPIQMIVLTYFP

This test addresses Protein Mdm4 (Homo sapiens) + E3 ubiquitin-protein ligase Mdm2 (Homo sapiens) (UniProt O15151+Q00987). Description: disruptors of Mdm2/MdmX RING complex – cell-based, luminescence, split luciferase, SaOS-2, uHTS, primary screen (AID 485346). The settings on record: SaOS-2 split-luciferase Mdm2/MdmX complementation, at 8 µM, stronger effect = higher value.
Consider `Cn1c(CC(=O)NNC(=O)c2ccccc2F)nc2ccccc21`, for which the inhibition was 8.1%. With `O=C(Nc1cnn(Cc2ccc(Cl)cc2)c1)C1CCCC1` the figure was 20.2%; with `O=C(Nc1cccc(O)c1)c1ccc(C(=O)c2ccccc2)o1`, -23.5%; with `O=C(Nc1cccc(-c2cccc(Cl)c2)c1)C1CCN(C2CCC2)CC1`, 63% (active). As for `Brc1ccccc1/C=N/Nc1nc2ccccc2o1`, the inhibition is 36.2%. To `CCC(=O)N(CCc1ccccc1)Cc1cc2cc(C)ccc2[nH]c1=O` belongs -5.57%.

For `CC(=O)NCC(=O)NC1CCCc2c1cnn2-c1ccccc1F` (centres undefined), the inhibition is -11.2%. To `COc1ccc(NC(=O)CN(C)CC(=O)Nc2cccc(C(F)(F)F)c2)cc1` belongs 14.9%; to `Cc1ccc(C)c(N2CCN(C(=O)CCCCCn3c(=S)[nH]c4ccc(N5CCOCC5)cc4c3=O)CC2)c1`, 85.6% (active); to `O=C(N/N=C/c1sc(N2CCCCC2)nc1-c1cccs1)c1cccnc1`, 57.4% (active). To `Cc1ccc(C(=O)NCCc2nnc(SCC(=O)Nc3cccc(C(=O)O)c3)n2C)cc1` belongs -17.8%; to `COC(=O)CCCCCN1C(=O)NC(c2ccc(-c3ccccc3)cc2)C(C(=O)OCc2ccccc2)=C1C` (centres undefined), 22.2%. For the compound `CCCCCCC(=O)N(O)C1CC(=O)N(c2ccccc2)C1=O` (centres undefined), the inhibition is 61.2% (active). With `O=C(NNc1c2ccccc2nc2ccccc12)c1cc2ccccc2cc1O` the figure was 35.2%; with `CSCCC(NS(=O)(=O)c1ccccc1F)C(=O)N1CC=C(c2ccccc2)CC1` (centres undefined), -11.8%. To `COc1ccc(N(C(=O)c2snc(C(N)=O)c2N)C(C(=O)NC2CCCC2)c2ccco2)cc1OC` (centres undefined) belongs 22.9%; to `Cc1ccc(/C=C/C(=O)O)cc1S(=O)(=O)N1CCC(Cc2ccccc2)CC1`, -1.19%. For the compound `NC(=O)C1CCN(C(=O)c2ccc(-c3ccccc3)cc2)CC1`, the inhibition was 13.3%. With `O=C(CCc1nnc(Cc2ccc3c(c2)OCO3)o1)NCCc1ccccc1Cl` the figure was 6%. To `CCCc1ccc(OCC(=O)NNC(=S)NC(=O)c2ccco2)cc1` belongs 50% (active); to `Cc1ccc(N(Cc2ccc(C(=O)Nc3ccccc3C(=O)NCc3ccco3)cc2)S(C)(=O)=O)cc1C`, 38.7%.

As to `COc1ccc(C2CC(=O)Oc3ccc(C(C)(C)C)cc32)cc1` (centres undefined), the inhibition was 21.6%. For `FC(F)(F)c1nnc2c3ccccc3c(Cl)nn12`, the inhibition was 64.4% (active). With `O=c1[nH]nc(SCCS(=O)(=O)c2ccc(F)cc2)n1-c1ccccc1C(F)(F)F` the figure was 25.1%; with `COc1ccccc1CNC(=O)COC(=O)c1sc(C)nc1C`, -9.07%; with `CC(=O)c1ccccc1NC(=O)CC1(CC(=O)O)CCCCC1`, 10.9%. As to `CCc1nc2sc(C(=O)O)c(N)c2c2c1CCCC2`, the inhibition is -3.57%.

With `O=C(Nc1nnc(-c2ccc(F)cc2)s1)c1c(F)cccc1Cl`, the inhibition was 7.4%. For `O=C(NCCc1ccccc1)C1CCN(S(=O)(=O)c2ccc(Br)s2)CC1`, the inhibition was 18.6%. For the compound `COc1ccc(-c2nnc(SC(=O)N3c4ccccc4Sc4ccccc43)o2)cc1`, the inhibition is 69.1% (active). To `CCOc1cnc(C(=O)NNC(=O)c2ccccc2Br)o1` belongs -14.2%; to `O=C(Cc1ccccc1)Nc1cccc(NC(=O)c2ccccc2)c1`, 4.35%; to `O=C(NN1C(=O)C2C(C1=O)C1C=CC2C12CC2)c1ccccc1Cl` (centres undefined), 4.22%. `COc1ccc(CCn2c(=N)c(C(=O)NCC3CCCO3)cc3c(=O)n4cccc(C)c4nc32)cc1OC` (centres undefined): the inhibition was 64.4% (active).

Turning to `COc1cccc(-n2c(SCC(=O)NC3CCCCC3)nc3n[nH]c(C)c3c2=N)c1`, the inhibition is 53.3% (active). As to `CCOn1c(=O)c(=O)n(O)c2ccccc21`, the inhibition is 3.67%. As for `CC1(C)C[C@H]2C3=CCC4[C@@]5(C)CC[C@H](O)[C@](C)(CO)C5CC[C@@]4(C)[C@]3(C)C[C@@H](O)[C@@]2(CO)[C@@H](O)[C@@H]1O` (some centres undefined), the inhibition is 17.8%. With `Cc1c(NC(=O)C(C)OC(=O)c2ccccc2O)c(=O)n(-c2ccccc2)n1C` (centres undefined) the figure was 13.1%. With `Cc1cccc(-n2ncc(C#N)c2-n2cccc2)c1`, the inhibition was 18.1%. Consider `Cc1cc2oc(C(=O)Nc3c(C)n(C)n(-c4ccccc4)c3=O)c(C)c2cc1Cl`, for which the inhibition was 23.4%. Take `O=C(c1ccc(-n2cnnn2)cc1)N1CCN(C(c2ccccc2)c2ccccc2)CC1`: the inhibition is 12.3%.

`O=C(/C=C/c1cccc([N+](=O)[O-])c1)OCC(=O)N1CCOCC1`: the inhibition is 9.38%.

As to `Cc1ccc(OCCCC(=O)Nc2ccc3c(c2)OCCO3)cc1`, the inhibition is 17%.

`COc1ccc(CCN(C)C(=O)C23CC4CC(CC(Cl)(C4)C2)C3)cc1OC`: the inhibition was 27.9%. Regarding `O=C(CN1C(=O)c2ccccc2S1(=O)=O)NC1CCCCC1`, the inhibition is 12.3%. `CCS(=O)(=O)NCCc1ccc(OC)c(OC)c1`: the inhibition was 18.8%. As for `C=CCn1c(SCC(=O)NCC2CCCO2)nc2sc(C)c(C)c2c1=O` (centres undefined), the inhibition was 2.91%. As to `COc1cc(NC(=O)c2[nH]cnc2C(N)=O)cc(C(=O)Nc2cccc(C(F)(F)F)c2)c1`, the inhibition is 97.2% (active). Consider `COC(=O)[C@]1(C)N[C@H](CN(C)C(=O)c2ccc(C(C)(C)C)cc2)[C@@H]2C(=O)N(C)C(=O)[C@@H]21`, for which the inhibition is 4.61%. Consider `C/C(=N\NC(=O)Cc1ccc(Br)cc1)c1cccnc1`, for which the inhibition was 9.71%. To `O=C1/C(=C\Nc2ccccc2)CCN1c1ncccn1` belongs -11.4%; to `CN1CCN(CC#CCC2(O)c3ccccc3-c3ccccc32)CC1`, 16.2%.

Take `CC1CCCCC12NC(=O)N(CC(=O)OCc1c(F)cccc1Cl)C2=O` (centres undefined): the inhibition is 2.6%.

In the case of `Cc1cccc(-n2c(C)cc(/C=N\NC(=O)c3cccs3)c2C)c1`, the inhibition was 67.2% (active).

With `Cn1c(=O)n(Cc2ccco2)c(=N)c2c3c(sc21)CCCC3`, the inhibition was 15.6%. For the compound `O=C1NC(c2ccccc2)Oc2ccccc21` (centres undefined), the inhibition is 12.9%. With `Cc1ccc2c(C)c(C(=O)N(C)CCC3CCCCO3)oc2c1C` (centres undefined) the figure was 27.9%; with `O=c1oc2ccccc2c(NC2CCCCC2)c1NS(=O)(=O)c1ccc(Cl)cc1`, 14.1%. As to `COC(C[C@@H](O)[C@H](C)[C@H](O)COCc1ccccc1)OC`, the inhibition is 26.1%. With `O=C(NC(=O)c1ccccc1N1CCCCC1)Nc1ccc(Br)cc1`, the inhibition is 51.5% (active). With `C/C=C/c1ccc(OCCCCN2CCC(C)CC2)c(OC)c1` the figure was -26%; with `O=C1c2ccccc2[C@@H]2C[C@@H](O)[C@H](Nc3ccccc3Cl)CCN12`, 22.5%. On to `O=C(CCNC(=O)c1ccc(Cl)cc1)NC1CCCc2ccccc21` (centres undefined), for which the inhibition is 82.7% (active). To `COc1cnc(-c2ccccn2)nc1Oc1ccc(C(C)(C)C)cc1` belongs 37.6%; to `CC1(C)CC(N2CCN(C(c3ccccc3)c3ccccc3)CC2)=CC(=[N+]2CCCCC2)C1`, 90.1% (active). To `CCc1ccccc1NC(=O)c1ccc2c(c1)CCN2S(C)(=O)=O` belongs 24.8%; to `COc1ccc2c(c1)O/C(=C\c1ccccc1O)C2=O`, -152%; to `COc1ccc(-c2c(-c3ccc(OC)cc3O)nc(C)nc2C(F)(F)F)cc1`, 8.07%.

Turning to `CC1CCN(C(=O)CCc2nnc3ccc(NCc4ccco4)nn23)CC1`, the inhibition was 22.2%. With `Cc1nnc(N/N=C/c2ccccn2)[nH]c1=O` the figure was 78.6% (active); with `Cc1nc2cc(C(F)(F)F)ccc2n1CCNc1nc(-c2cc(Cl)c(N)c(Cl)c2)cs1`, 27.1%; with `c1ccc(CSc2ncnc3c2sc2nc(N4CCOCC4)c4c(c23)CCCC4)cc1`, 2.45%. On to `Cc1cc(Nc2cccc(C)c2C)n2ncnc2n1`, for which the inhibition was -28.4%. Take `COc1ccc(NC(=O)CSCc2ccc([N+](=O)[O-])cc2)cc1OC`: the inhibition is 22.2%. In the case of `COc1ccc(S(=O)(=O)N(CC(=O)NCc2ccco2)c2ccc(F)cc2)cc1`, the inhibition was 10.5%. To `Cc1ccc(N(Cc2cc3ccccc3[nH]c2=O)C(=O)c2cccs2)cc1` belongs -12.3%; to `CCCCn1c(-c2cccc(C)c2)nc2cc3[nH]c(=O)c(C(C)C)nc3cc21`, 55.1% (active); to `COCCOC(=O)c1c(C)oc2cc(Br)c(OCC(N)=O)cc12`, 6.08%. Turning to `CCCC(CNC(=O)COC(=O)C1=NNC(=O)CC1)c1ccc(Cl)cc1Cl` (centres undefined), the inhibition is -11.5%. To `Cc1ccc(-n2nc(C)c(/C=N/NC(=O)c3cccs3)c2Cl)cc1` belongs 3.87%; to `CN(C(=O)c1cc2c(=O)n3ccccc3nc2s1)C1CCCCC1`, -88.5%. Regarding `CC(C(=O)NC1CCCC1)N1CCN(S(=O)(=O)c2ccccc2Cl)CC1` (centres undefined), the inhibition is -17.2%. For the compound `CC(=O)N1CCC(N(C(=O)Nc2ccc(Cl)cc2)C(C)C)CC1`, the inhibition is -29%. To `C=CCn1c(=S)[nH]c2scc(-c3ccco3)c2c1=O` belongs -19.1%. With `CN(Cc1ccccc1)C(=O)CSc1nc2ccccc2[nH]1` the figure was -10.7%; with `CC(C)CCN(C(=O)c1csnn1)C(C(=O)NC1CCCC1)c1ccccc1` (centres undefined), 1.25%; with `Cc1cccc([C@@H]2[C@@H]3C(=O)N(Cc4ccccc4)C(=O)[C@@H]3[C@]3(C)C(=O)N(c4ccc(Br)cc4)C(=O)N23)c1`, 53.1% (active).

In the case of `O=C1CN(c2nc(-c3ccccc3)c3cc(Br)ccc3n2)c2ccccc2N1`, the inhibition is 66.1% (active). Consider `O=C(COC(=O)c1ccc(Br)o1)NC12CC3CC(CC(C3)C1)C2`, for which the inhibition is 15.9%.

As to `COC(=O)C[n+]1cccc2ccccc21`, the inhibition is 6.08%.

As for `CC(Oc1ccc2ccccc2c1)C(=O)NNC(=S)NC(=O)c1ccco1` (centres undefined), the inhibition was 19.6%. As to `CCOC(CNC(=O)C1CCN(S(=O)(=O)c2ccc3nc4c(c(C(=O)O)c3c2)CC(C)CC4)CC1)OCC` (centres undefined), the inhibition was 14.5%. Take `CCOc1cc(-c2cc(-c3ccc(OC)cc3)nc(N)c2C#N)ccc1O`: the inhibition was 14.7%. For `COc1ccc(Nc2oc(-c3ccccc3Cl)nc2C#N)cc1`, the inhibition is 59.3% (active).

A word on the inhibition: it is the relative decrease from the control value, in per cent.
